Test results: PubChem BioAssay (Tox21)
Inconclusive results are not listed. Active and inactive are the calls of the source. Unless noted, the call rests on the fitted dose curve; in most records, active means well fitted curve in the direction sought with a large enough effect in the repeat runs; inconclusive means weak or mixed curves; inactive means no such curve, though single readings can be large; an effect the other way counts as inactive or inconclusive.

Experiments:
[1] = molecular target: Estrogen receptor beta (Homo sapiens) (UniProt Q92731); assay: qHTS assay to identify small molecule agonists of the estrogen receptor beta (ER-beta) signaling pathway (AID 1259377; active means well fitted activation curve with a large enough effect in the signal ratio in the repeat runs, not every such curve was filed as active; the % refers to the signal ratio; further: potency means the concentration at half of the fitted maximal effect)
Chain of Estrogen receptor beta (Homo sapiens) (Q92731 whole entry, looked up): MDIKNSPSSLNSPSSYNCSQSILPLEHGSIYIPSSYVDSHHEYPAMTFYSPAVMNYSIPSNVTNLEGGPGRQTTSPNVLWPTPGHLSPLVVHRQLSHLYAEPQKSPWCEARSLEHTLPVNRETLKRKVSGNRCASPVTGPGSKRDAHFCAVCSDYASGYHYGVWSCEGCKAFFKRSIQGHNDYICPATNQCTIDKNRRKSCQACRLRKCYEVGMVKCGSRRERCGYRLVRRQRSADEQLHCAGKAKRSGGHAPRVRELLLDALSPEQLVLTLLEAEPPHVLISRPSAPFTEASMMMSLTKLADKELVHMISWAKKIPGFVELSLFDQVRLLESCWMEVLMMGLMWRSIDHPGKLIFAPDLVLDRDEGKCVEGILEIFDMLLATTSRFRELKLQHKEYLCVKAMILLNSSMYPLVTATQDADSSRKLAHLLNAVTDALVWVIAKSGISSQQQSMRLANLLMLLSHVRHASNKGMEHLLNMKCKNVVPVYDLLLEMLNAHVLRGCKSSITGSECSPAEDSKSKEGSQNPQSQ
In short: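 HEK293T ER-beta-UAS-bla; 2% charcoal-stripped FBS; cells pre-incubated 6 hr, compound 16 hr, 37C/5% CO2; LiveBLAzer B/G FRET substrate 2 h RT; fluorescence intensity read.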

[2] = qHTS assay to identify small molecule agonists of the androgen receptor (AR) signaling pathway in the presence of an antagonist - cell viability counter screen (AID 1259379); further: nearly all actives have a fitted effect of over 25% in size; further: potency means the concentration at half of the fitted maximal effect
In short: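 Seed MDA-kb2 at 3,000 cells/well; incubate 5 hr, 37C, 0% CO2. Add nilutamide to 3.0uM final, then pin compounds at 15 concentrations. Incubate 16 hr. Add CellTiter-Fluor at 15 hr, read fluorescence after 1 hr.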

[3] = molecular target: Androgen receptor (Homo sapiens) (UniProt P10275); assay: qHTS assay to identify small molecule agonists of the androgen receptor (AR) signaling pathway in the presence of an antagonist (AID 1259381; calls by dose curve; further: nearly all actives have a fitted effect of over 15% in size)
Chain of Androgen receptor (Homo sapiens) (P10275 whole entry, looked up): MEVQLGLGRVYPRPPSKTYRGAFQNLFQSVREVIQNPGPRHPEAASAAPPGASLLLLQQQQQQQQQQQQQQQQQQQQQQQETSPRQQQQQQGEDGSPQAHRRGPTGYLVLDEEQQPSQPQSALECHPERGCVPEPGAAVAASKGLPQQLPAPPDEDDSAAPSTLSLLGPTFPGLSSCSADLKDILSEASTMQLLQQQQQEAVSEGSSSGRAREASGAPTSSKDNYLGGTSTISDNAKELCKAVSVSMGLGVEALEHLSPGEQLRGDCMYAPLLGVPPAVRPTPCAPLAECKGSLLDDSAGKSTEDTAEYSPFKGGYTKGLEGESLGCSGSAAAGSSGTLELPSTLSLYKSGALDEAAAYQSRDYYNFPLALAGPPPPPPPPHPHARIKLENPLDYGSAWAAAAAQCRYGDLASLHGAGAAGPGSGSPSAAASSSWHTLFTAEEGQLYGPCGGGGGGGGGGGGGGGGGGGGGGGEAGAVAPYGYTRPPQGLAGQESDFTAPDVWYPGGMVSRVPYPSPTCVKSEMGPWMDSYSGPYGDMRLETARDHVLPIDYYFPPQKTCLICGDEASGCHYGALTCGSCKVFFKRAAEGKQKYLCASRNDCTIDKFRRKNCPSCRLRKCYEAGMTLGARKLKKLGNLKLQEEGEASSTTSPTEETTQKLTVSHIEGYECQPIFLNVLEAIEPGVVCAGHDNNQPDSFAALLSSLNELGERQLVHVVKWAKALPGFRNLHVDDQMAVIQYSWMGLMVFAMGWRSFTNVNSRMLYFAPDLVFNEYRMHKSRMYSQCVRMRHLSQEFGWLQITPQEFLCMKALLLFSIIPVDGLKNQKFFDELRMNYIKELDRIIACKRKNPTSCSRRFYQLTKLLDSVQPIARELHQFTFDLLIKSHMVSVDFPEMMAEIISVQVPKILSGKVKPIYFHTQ
In short: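 Test compounds at 15 concentrations were incubated for 16hr with MDA-kb2 reporter cells in presence of 3.0uM nilutamide (final). Signal: ONE-Glo luciferase luminescence.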

[4] = qHTS assay to identify small molecule antagonists of the estrogen receptor beta (ER-beta) signaling pathway - cell viability counter screen (AID 1259382); further: series mostly up to about 92 µM; nearly all actives have a fitted effect of over 55% in size
In short: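 In this multiplexed counter screen, cells were seeded at 2,000 per well in medium with 2% charcoal-stripped FBS and incubated 6 hr before compound and 1nM final E2 were added. Sixteen hours later, ATP-based luminescence reported viability.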

[5] = qHTS assay to identify small molecule agonists of the estrogen receptor alpha (ER-alpha) signaling pathway in the presence of an antagonist - cell viability counter screen (AID 1259386);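 further: cells exposed to compounds for 22 h at 37 °C before the viability read; nearly all actives have a fitted effect of over 30% in size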; further: potency means the concentration at half of the fitted maximal effect
In short: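 Viability counter screen using VM7Luc4E2 (full-length ER-alpha, four ERE-luciferase). The cells were treated with compounds alongside ICI-182,780 10.0nM for 22hr, and live-cell protease fluorescence was quantified with CellTiter-Fluor.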

[6] = molecular target: Progesterone receptor (Homo sapiens) (UniProt P06401); assay: qHTS assay to identify small molecule agonists of the progesterone receptor (PR) signaling pathway (AID 1346784; calls by dose curve; further: nearly all actives have a fitted effect of over 30% in size)
Chain of Progesterone receptor (Homo sapiens) (P06401 whole entry, looked up): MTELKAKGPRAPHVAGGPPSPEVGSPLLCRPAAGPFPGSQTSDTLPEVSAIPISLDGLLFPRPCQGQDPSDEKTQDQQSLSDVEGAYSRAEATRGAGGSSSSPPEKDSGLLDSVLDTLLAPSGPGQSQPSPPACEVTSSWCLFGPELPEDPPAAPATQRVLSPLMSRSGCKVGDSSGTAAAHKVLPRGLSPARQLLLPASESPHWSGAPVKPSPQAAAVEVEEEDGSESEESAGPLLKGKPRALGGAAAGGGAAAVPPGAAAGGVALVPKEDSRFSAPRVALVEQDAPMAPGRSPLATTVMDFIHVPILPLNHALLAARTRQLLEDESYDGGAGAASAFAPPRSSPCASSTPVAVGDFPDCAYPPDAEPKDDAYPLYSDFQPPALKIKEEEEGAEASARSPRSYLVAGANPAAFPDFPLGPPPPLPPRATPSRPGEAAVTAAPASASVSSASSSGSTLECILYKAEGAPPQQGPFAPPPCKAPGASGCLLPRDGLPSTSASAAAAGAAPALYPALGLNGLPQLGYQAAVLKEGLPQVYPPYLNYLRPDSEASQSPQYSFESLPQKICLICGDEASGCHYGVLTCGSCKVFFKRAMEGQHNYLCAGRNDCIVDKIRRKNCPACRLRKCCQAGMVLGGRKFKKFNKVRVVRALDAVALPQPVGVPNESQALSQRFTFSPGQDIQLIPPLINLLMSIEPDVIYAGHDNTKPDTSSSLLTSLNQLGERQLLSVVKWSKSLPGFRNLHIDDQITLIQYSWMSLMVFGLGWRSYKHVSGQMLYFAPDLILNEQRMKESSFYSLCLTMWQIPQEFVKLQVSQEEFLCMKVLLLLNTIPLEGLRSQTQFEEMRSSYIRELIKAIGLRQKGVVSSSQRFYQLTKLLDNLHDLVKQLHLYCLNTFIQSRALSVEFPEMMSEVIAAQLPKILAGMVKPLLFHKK
In short: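 Beta-lactamase reporter read-out: after 16 hr compound treatment at 37C and a further 2 hr at room temperature with LiveBLAzer B/G FRET substrate, fluorescence was measured in PR-UAS-bla HEK 293T cells grown in 2% charcoal-stripped serum.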

[7] = molecular target: Progesterone receptor (Homo sapiens) (UniProt P06401); assay: qHTS assay to identify small molecule antagonists of the progesterone receptor (PR) signaling pathway (AID 1346795; active means well fitted inhibition curve with a large enough effect in the signal ratio in the repeat runs, not every such curve was filed as active; the % refers to the signal ratio; further: potency means the concentration at half of the fitted maximal effect)
In short: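 Read-out is fluorescence from the LiveBLAzer B/G FRET substrate, cleaved by a UAS-controlled beta-lactamase in PR-UAS-bla HEK293T cells after 16 hr exposure to compound plus 1 nM promegestone (final), followed by 2 hr at room temperature.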

[8] = qHTS assay to identify small molecule antagonists of the progesterone receptor (PR) signaling pathway - cell viability counter screen (AID 1346798); further: nearly all actives have a fitted effect of over 50% in size; further: potency means the concentration at half of the fitted maximal effect
In short: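 HEK293T PR-UAS-bla, 2% charcoal-stripped FBS; 4 hr pre-plate; cpd + R5020, 16 h 37C; LiveBLAzer read first; then CellTiter-Glo 30 min RT, luminescence.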

[9] = qHTS assay to identify small molecule agonists of the progesterone receptor (PR) signaling pathway - cell viability counter screen (AID 1346799; calls by dose curve; further: nearly all actives have a fitted effect of over 45% in size)
In short: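 Luminescence from CellTiter-Glo, added after the beta-lactamase FRET read in the same wells, gave cytotoxicity in PR-UAS-bla HEK293T cells treated with compounds for 16 hr at 37C.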

[10] = qHTS assay to identify small molecule antagonists of the TGF-beta/Smad signaling pathway - cell viability counter screen (AID 1346824); further: nearly all actives have a fitted effect of over 50% in size
In short: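 SBE-bla HEK 293T cells were plated overnight at 37 C, then given compounds in DMSO plus TGF-beta1 (added as 0.25 ng/mL solution) for 5 hr. After the bla read, CellTiter-Glo was added to the same wells and luminescence read after 30 min at room temperature.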

[11] = qHTS assay to identify small molecule agonists of the TGF-beta/Smad signaling pathway - cell viability counter screen (AID 1346829); further: top concentration of the series differs between compounds; nearly all actives have a fitted effect of over 45% in size
In short: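 SBE-bla HEK 293T cells plated overnight, compound exposure 5 hr at 37 C. Viability read in the same wells by CellTiter-Glo luminescence after 30 min at room temperature, following the beta-lactamase read.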

[12] = qHTS assay to identify small molecule agonists of the TGF-beta/Smad signaling pathway (AID 1346859; active means well fitted activation curve with a large enough effect in the signal ratio in the repeat runs, not every such curve was filed as active; the % refers to the signal ratio; further: series mostly up to about 77 µM)
In short: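 SBE-bla HEK 293T, 4,000 cells/well, plated o/n; cpd in DMSO, 5 hr, 37 C/5% CO2; B/G FRET substrate 2 hr RT; ex 405, em 460/530 nm.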

[13] = molecular target: Thyrotropin-releasing hormone receptor (Homo sapiens) (UniProt P34981); assay: qHTS assay to identify small molecule antagonists of the thyrotropin-releasing hormone receptor (TRHR) signaling pathway (AID 1346877; active means well fitted inhibition curve with a large enough effect in the repeat runs, not every such curve was filed as active; further: series mostly up to about 51 µM)
Chain of Thyrotropin-releasing hormone receptor (Homo sapiens) (P34981 whole entry, looked up): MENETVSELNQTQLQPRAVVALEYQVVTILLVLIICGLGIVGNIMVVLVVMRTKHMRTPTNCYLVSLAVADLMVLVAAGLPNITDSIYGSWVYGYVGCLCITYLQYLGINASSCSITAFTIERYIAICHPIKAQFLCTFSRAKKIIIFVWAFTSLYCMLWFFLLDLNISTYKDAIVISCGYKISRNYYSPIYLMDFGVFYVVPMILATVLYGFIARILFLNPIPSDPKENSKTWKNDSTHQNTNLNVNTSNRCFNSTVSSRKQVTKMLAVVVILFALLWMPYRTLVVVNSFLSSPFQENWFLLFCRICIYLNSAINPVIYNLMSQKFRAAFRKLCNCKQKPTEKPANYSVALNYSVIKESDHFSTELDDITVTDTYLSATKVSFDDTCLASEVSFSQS
In short: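 Following an 18 h incubation at 37 °C and a 2 h calcium dye load, TRHR-HEK293 cells were exposed to compound (5 min, room temperature) and challenged with TRH, 1 nM final.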

[14] = molecular target: Thyrotropin-releasing hormone receptor (Homo sapiens) (UniProt P34981); assay: qHTS assay to identify small molecule agonists of the thyrotropin-releasing hormone receptor (TRHR) signaling pathway (AID 1346891; calls by dose curve; further: series mostly up to about 58 µM)
In short: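 Intracellular calcium rise, read as fluorescence every second for 3 min, served as the agonist signal in dye-loaded HEK293 cells expressing TRHR; each compound ran at 15 concentrations in triplicate.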

[15] = molecular target: Estrogen receptor (Homo sapiens) (UniProt P03372); assay: qHTS assay to identify small molecule agonists of the estrogen receptor alpha (ER-alpha) signaling pathway in the presence of an antagonist (AID 1259383; calls by dose curve; further: top concentration of the series differs between compounds; nearly all actives have a fitted effect of over 15% in size)
Chain of Estrogen receptor (Homo sapiens) (P03372 whole entry, looked up): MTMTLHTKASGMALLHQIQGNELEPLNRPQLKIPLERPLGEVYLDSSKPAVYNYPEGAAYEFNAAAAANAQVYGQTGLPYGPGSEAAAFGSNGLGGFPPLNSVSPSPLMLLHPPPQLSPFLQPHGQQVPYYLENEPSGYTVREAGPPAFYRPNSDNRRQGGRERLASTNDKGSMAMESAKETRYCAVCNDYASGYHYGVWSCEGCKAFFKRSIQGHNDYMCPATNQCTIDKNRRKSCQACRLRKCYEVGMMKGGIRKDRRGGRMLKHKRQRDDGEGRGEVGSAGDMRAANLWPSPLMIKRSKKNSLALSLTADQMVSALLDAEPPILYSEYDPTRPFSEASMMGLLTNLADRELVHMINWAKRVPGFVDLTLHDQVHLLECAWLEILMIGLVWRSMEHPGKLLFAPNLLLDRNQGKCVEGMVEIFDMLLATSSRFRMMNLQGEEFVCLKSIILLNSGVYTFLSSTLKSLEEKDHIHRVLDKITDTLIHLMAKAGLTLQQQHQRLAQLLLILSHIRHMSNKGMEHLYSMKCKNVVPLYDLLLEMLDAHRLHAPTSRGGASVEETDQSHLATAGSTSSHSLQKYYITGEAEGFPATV
In short: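 Stably transfected VM7Luc4E2 reporter cells, kept 5 days in charcoal-stripped serum, received ICI-182,780 at 10.0nM final before compound addition. Following 22hr incubation at 37C and 5% CO2, luciferase signal was read by luminescence.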

[16] = qHTS assay to identify small molecule agonists or antagonists of the thyroid stimulating hormone receptor (TSHR) signaling pathway - wild type cell line counter screen (AID 1259384; calls by dose curve)
In short: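 Wild-type HEK293 cells were plated 18 h at 37 C/5% CO2, pin-dosed with compound plus Ro20-1724 medium, held 30 min at room temperature, then given cAMP-d2 and anti-cAMP-cryptate; fluorescence was read after 1 h. Fifteen concentrations, triplicate.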

[17] = Human pregnane X receptor (PXR) small molecule agonists, qHTS cell viability counter screen (AID 1346977); further: nearly all actives have a fitted effect of over 50% in size; further: potency means the concentration at half of the fitted maximal effect
In short: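 PXR-Luc HepG2, 2,000 cells/well, 5% charcoal-stripped FBS; 5hr settle; cpd 24hr, 37C/5% CO2; CellTiter-Fluor at 23hr, read 1hr later (fluorescence).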

[18] = molecular target: Thyrotropin receptor (Homo sapiens) (UniProt P16473); assay: qHTS assay to identify small molecule antagonists of the thyroid stimulating hormone receptor (TSHR) signaling pathway (AID 1259385; calls by dose curve; further: nearly all actives have a fitted effect of over 20% in size; further: potency means the concentration at half of the fitted maximal effect)
Chain of Thyrotropin receptor (Homo sapiens) (P16473 whole entry, looked up): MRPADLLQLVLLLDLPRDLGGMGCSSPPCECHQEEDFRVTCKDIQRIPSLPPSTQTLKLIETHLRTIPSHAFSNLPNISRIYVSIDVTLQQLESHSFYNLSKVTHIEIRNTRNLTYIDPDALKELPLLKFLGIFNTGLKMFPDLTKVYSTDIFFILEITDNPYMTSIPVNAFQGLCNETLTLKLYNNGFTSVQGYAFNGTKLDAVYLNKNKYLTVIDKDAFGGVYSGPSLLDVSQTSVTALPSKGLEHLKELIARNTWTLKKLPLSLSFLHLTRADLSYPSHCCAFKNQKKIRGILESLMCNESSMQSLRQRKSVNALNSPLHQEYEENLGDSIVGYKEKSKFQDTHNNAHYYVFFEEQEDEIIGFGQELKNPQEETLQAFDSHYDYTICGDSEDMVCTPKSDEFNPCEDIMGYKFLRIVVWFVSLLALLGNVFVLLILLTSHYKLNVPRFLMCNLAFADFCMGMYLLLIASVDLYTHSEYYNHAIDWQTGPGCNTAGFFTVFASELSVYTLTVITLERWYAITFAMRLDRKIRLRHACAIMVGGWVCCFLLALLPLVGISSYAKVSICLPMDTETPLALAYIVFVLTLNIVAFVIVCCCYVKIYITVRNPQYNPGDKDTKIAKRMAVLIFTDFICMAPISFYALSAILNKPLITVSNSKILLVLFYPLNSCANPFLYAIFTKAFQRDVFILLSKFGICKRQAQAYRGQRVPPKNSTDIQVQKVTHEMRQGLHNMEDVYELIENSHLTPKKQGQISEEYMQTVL
In short: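 TSHR-HEK293 cells were plated and held 18 h at 37C/5% CO2, then given compound plus Ro20-1724 and stimulated with TSH at 1.5 ng/mL final. After 30 min at room temperature, cAMP was detected with cAMP-d2/anti-cAMP-cryptate (1 h) by fluorescence.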

[19] = qHTS assay to identify small molecule agonists of the estrogen receptor beta (ER-beta) signaling pathway - cell viability counter screen (AID 1259380); further: nearly all actives have a fitted effect of over 30% in size; further: potency means the concentration at half of the fitted maximal effect
In short: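 CellTiter-Glo read, 30 min RT, same wells as bla assay; cells ER-beta-UAS-bla HEK293T; 16 hr compound, 37C; medium 2% charcoal-stripped FBS.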

[20] = molecular target: Estrogen receptor beta (Homo sapiens) (UniProt Q92731); assay: qHTS assay to identify small molecule antagonists of the estrogen receptor beta (ER-beta) signaling pathway (AID 1259378; active means well fitted inhibition curve with a large enough effect in the signal ratio in the repeat runs, not every such curve was filed as active; the % refers to the signal ratio; further: potency means the concentration at half of the fitted maximal effect)
In short: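 ER-beta-UAS-bla HEK293T (GripTite) cells in 2% charcoal-stripped FBS medium were preincubated 6 hr at 37C, dosed with compound, then stimulated with 1 nM E2 (final) for 16 hr; beta-lactamase reporter read by B/G FRET fluorescence after 2 hr substrate loading.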

Measured: Potency

CN(C)CCc1c[nH]c2ccc(O)cc12
active: [7] 53.2 µM | [8] 42.3 µM
not listed: [15] | [16] | [17] | [18] | [19] | [20]
inactive: all other assays above

O=S(=O)(c1ccc(Cl)cc1)c1ccc(Cl)cc1
inactive: [1] | [2] | [4] | [15] | [16] | [5] | [10] | [11] | [12] | [17]

CCOC(=O)C1(c2ccccc2)CCN(CCC(C#N)(c2ccccc2)c2ccccc2)CC1
not listed: [7] | [19] | [20]
inactive: all other assays above

O=C(CCCN1CCC2(CC1)C(=O)NCN2c1ccccc1)c1ccc(F)cc1
active: [19] 13.3 µM | [17] 6.68 µM
not listed: [3] | [5] | [7] | [13] | [14] | [16] | [20]
inactive: all other assays above

N#CCCC(Br)(C#N)CBr (stereo not given)
inactive: [1] | [15] | [9] | [10] | [11] | [12] | [14]
active: [19] 43.3 µM | [18] 54.5 µM

COC(=O)N(C(=O)N1CO[C@@]2(C(=O)OC)Cc3cc(Cl)ccc3C2=N1)c1ccc(OC(F)(F)F)cc1
inactive: [1] | [2] | [3] | [4] | [15] | [18] | [5] | [10] | [11] | [12] | [17]

C[C@]12CC[C@@H]3c4ccc(OC(=O)N(CCCl)CCCl)cc4CC[C@H]3[C@@H]1CC[C@@H]2O
active: [1] 0.266 µM
not listed: [3] | [7] | [9] | [15] | [20]
inactive: all other assays above

OC(Cc1ccccc1Cl)(Cn1cncn1)C1(Cl)CC1 (stereo not given)
inactive: [1] | [2] | [19] | [15] | [16] | [18] | [5] | [6] | [10] | [11] | [12]

BrCC(Br)c1ccccc1 (stereo not given)
not listed: [1] | [10] | [13] | [14] | [16]
inactive: all other assays above

COP(=O)(CCC(=O)NCO)OC
not listed: [1] | [7] | [16] | [20]
inactive: all other assays above

COS(=O)(=O)c1ccc(C)cc1
not listed: [1] | [16] | [20]
inactive: all other assays above

CC(=O)C(Cl)(Cl)Cl
active: [2] 20.9 µM | [5] 18.7 µM | [17] 8.34 µM
not listed: [1] | [6] | [7] | [9] | [18] | [20]
inactive: all other assays above

CC(C)CC(C)Nc1ccc(Nc2ccccc2)cc1 (stereo not given)
active: [20] 30.1 µM | [19] 67.4 µM | [7] 47.7 µM | [17] 53.5 µM
inactive: [15] | [18] | [12] | [13] | [14]

CC(C)OS(C)(=O)=O
not listed: [1] | [3] | [19]
inactive: all other assays above

CC(C)CC(C)N (stereo not given)
not listed: [1] | [3] | [7]
inactive: all other assays above
